# The list is not random: actives were taken first. Their share in the collection is about 6.2%.
# Lassa entry inh – qHTS for Inhibitors of binding or entry into cells for Lassa Virus | Lassa virus pseudotype entry inhibition, cell reporter | Potency, µM (titrated, usually from 37.9 µM), for the others: top-dose activity change, negative = inhibition, most hits filed as inhibitors | 300,000 compounds, 1.2% hits | AID 540256, 2011; calls by dose curve; tested in HEK293 cells; also: potency is read from the fitted curve at half-maximal effect; nearly all actives have a fitted effect of over 50% in size
# Marburg entry inh – qHTS for inhibitors of binding or entry into cells for Marburg Virus; Potency, µM (series often up to 37.8 µM), inactives show top-dose activity change, negative = inhibition, hits mostly inhibitors; Marburg virus pseudotyped entry inhibition, cell reporter; 300,000 compounds, 1.8% hits; calls by dose curve; tested in HEK293 cells; also: potency is read from the fitted curve at half-maximal effect
# HCMV inh – qHTS Assay for inhibitors of the human cytomegalovirus (HCMV). HFF cells, HCMV-luciferase reporter, 72 h; stronger effect = lower value. activity change, negative = inhibition, % at 57.5 µM. 410,000 compounds, 4.5% hits; in the data active = activity change below about -60%; inconclusive = no clear call, values can overlap the other calls; inactive = above about -39%
#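 Two-dose cell screen: HFF monolayers treated with compounds and infected with luciferase-expressing HCMV at 1 PFU/cell, 72 h at 37C, then lysed for luciferase measurement.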
# FMDV antiviral – High Throughput Screening for Foot and Mouth Disease Virus Antivirals; FMDV antiviral cell-based qHTS; Potency, µM (titrated, usually from 57.9 µM), for the others: at the top dose activity change, negative = inhibition, usual class: inhibitors; 410,000 compounds, 1.2% hits; calls by dose curve; tested in HEK293T cells; also: read-out not given here; potency is read from the fitted curve at half-maximal effect; nearly all actives have a fitted effect of over 45% in size
# * hit, by the source's call; u = inconclusive; x = not tested or not shown; ! = repeats disagree; [ ] = dose if it differs, or a comment. % is scaled to controls: 0 for no effect and ±100 for the full control effect.
SMILES,Lassa entry inh,Marburg entry inh,HCMV inh,FMDV antiviral
O=[N+]([O-])c1ccc(S(=O)(=O)CC2CSc3nc4ccccc4n32)cc1 (stereo unspecified),u,u,-79*,-14%
CCOCCCN(Cc1ccco1)C(=O)c1cc2c(=O)[nH]c3ccc(C)cc3c2s1,x,u,-63*!,-15%
C/C(CC(=O)Nc1ccc(Cl)c(C(F)(F)F)c1)=N\NC(=O)c1cccc(O)c1,u,u,-15,-18%
COc1ccccc1-c1cc(C(=O)N/N=C/c2ccc(C)s2)c2ccccc2n1,7.1µM*,8.9µM*,-23,-14%
CCc1nc(N2CCCCC2C(=O)O)c2oc3ccccc3c2n1 (stereo unspecified),4%[46.1 µM],-1%[46.1 µM],155,-8%
Cc1ccc(CN2CCC(C3(c4ccccn4)NC(=O)N(CC4CCCO4)C3=O)CC2)cc1C (stereo unspecified),x,x,x,-5%
Cc1ccc(S(=O)(=O)N2C[C@@H]3[C@H]4CC[C@H](C4)[C@@H]3[C@@H](C)[C@@H]2c2cn(Cc3ccccc3)c3ncccc23)cc1,x,x,u,-23%
CC(=O)c1cccc(NC(=O)c2nc(-c3ccc(C)cc3)n3c2CCCCC3)c1,-8%[46.1 µM],x,-1,u
CCN1C2=C(C=C/C1=C1\C(=O)N(C)C(=S)N1C1CCCCC1)CCCC2,x,2%[46.1 µM],x,x
O=C(COC(=O)CNC(=O)c1ccco1)Nc1ncc(Cl)cc1Cl,x,x,-100*,-2%
CC[n+]1c(/C=C/Nc2ccccc2)oc2ccccc21,u,u,u,-30%
COc1ccc2c(Sc3ccccc3)c(C(=O)NCc3cccc(OC)c3OC)[nH]c2c1,u,u,23,-13%
CC(C)(C)NC[C@@H](O)COc1cccc2c1CCCC2=O,x,x,-38,-12%
O=C(c1ccccc1C(=O)N1CCN(c2ccccc2F)CC1)N1CCN(c2ccccc2F)CC1,-5%,-1%,-10,-24%
CCOc1ccc(C(=O)C(CCC(CN(C)C)C(=O)c2ccc(OCC)cc2)CN(C)C)cc1 (stereo unspecified),4.1µM*,1µM*,-99*,16µM*
O=C(Nc1cccc(F)c1)C1CCN(c2nc3ccccc3nc2C(F)(F)F)CC1,-9%[46.1 µM],x,-5,u
Nc1ccccc1C(=O)OCCOc1ccccc1,u,10µM*,8,-31%
CCOc1cc(-c2ccccc2)nc(N)n1,17%,u,7,44%
CCOC(=O)c1cccc(NC(=O)C2CCCN(S(=O)(=O)c3ccc4c(c3)oc(=O)n4C)C2)c1 (stereo unspecified),-1%[46.1 µM],13%[46.1 µM],-16,u
COC(=O)c1ccc(CNC(=O)COC(=O)c2ccc(N(C)C)cc2)cc1,u,u,-66*,u
O=C(O)[C@@H]1C[C@H](C(=O)O)N1,23%,-8%,x,x
CC1C/C(=C/c2ccccn2)C(=O)/C(=C/c2ccccn2)C1 (stereo unspecified),4µM*,u,x,6.3µM*
CC(C)[C@@H](CO[Si](C)(C)C(C)(C)C)N1CC=CS1(=O)=O,8%[46.1 µM],x,x,x
COc1ccc(CN(C2CCCCC2C)S(=O)(=O)c2ccc(S(=O)(=O)N(C)C)cc2)cc1OC (stereo unspecified),u,u,-79*,-27%
CCCC(=O)N(c1ccc2oc(C)c(C(C)=O)c2c1)S(=O)(=O)c1ccc(CC)cc1,u,x,-93*,u
SMILES,Lassa entry inh,Marburg entry inh,HCMV inh,FMDV antiviral
CC(=O)N1CCc2c(sc(NC(=O)C3CC3)c2-c2nc3ccccc3s2)C1,x,0%,12,25µM*
CC(C)(C)OC(=O)/C=C/[C@@H]1Cc2cc(C(F)(F)F)ccc2N1,x,x,14,x
COc1ccc(/C=N/Nc2cc(C)nc3ccccc23)cc1,u,u,-104*,u
CCCSCCCNC(=O)c1cc2n(n1)CCCN(Cc1ccc(C)cc1)C2=O,-6%[46.1 µM],x,6,u
Cn1c(=O)oc2cc(S(=O)(=O)N3CCC(C(=O)N4CCN(c5cccc(Cl)c5)CC4)CC3)ccc21,-11%[46.1 µM],u,-11,u
CCN(CC)S(=O)(=O)c1cccc(NC(=O)C(=O)c2c(-c3ccccc3)cc3ccccn23)c1,-20%,u,-75*,-8%
COc1cccc(NC(=O)CCNS(=O)(=O)c2ccc3c(c2)CC(C)N3C(=O)C2CC2)c1 (stereo unspecified),x,x,-71*,-1%
COCCCNc1nc2c(c(=O)[nH]c(=O)n2C)n1C[C@@H](O)COc1ccccc1,x,20%,x,x
COC(=O)C1(C)NC(c2ccc(O)cc2)C2C(=O)N(c3ccc4c(c3)OCCO4)C(=O)C21 (stereo unspecified),-3%,5%,-73*,-19%
Cc1ccccc1OCC(=O)Nc1ccc2nc(SCC(=O)N3CCCC3)sc2c1,11%[46.1 µM],u,-35,-22%

# Screening results: PubChem, National Center for Advancing Translational Sciences (NCATS)
